# Only some compounds are listed: those with a hit (about 5.3% of all), similar ones and a draw of the others.
# HP1b binding inh – HP1-beta chromodomain-methylated histone interaction inhibition; P83916; AlphaScreen HP1-beta / biotin-H3K9me3 peptide binding; Potency, µM (top dose mostly 114 µM), inactives show top-dose activity change, negative = inhibition, hits mostly inhibitors; 0.56% of 390,000 active; AID 540317; also: potency is read from the fitted curve at half-maximal effect; nearly all actives have a fitted effect of over 70% in size
#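 AlphaScreen: HP1-beta (50 nM) preformed 30 min with biotin-H3(1-18)K9me3 peptide (50 nM) in PBS pH 7.4, 0.01% Tween-20. Compound added for 30 min at RT, then streptavidin donor/nickel chelate acceptor beads (10 ug/mL) for 30 min.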
# TDP1 block – inhibitors of human tyrosyl-DNA phosphodiesterase TDP1. Q9NUW8. recombinant TDP1, AlphaScreen DNA substrate cleavage. Potency, µM (highest dose often 130 µM), for inactives: top-dose activity change, negative = inhibition, usual class: inhibitors. 0.28% of 350,000 active. AID 485290; also: potency is read from the fitted curve at half-maximal effect; % is scaled to controls: 0 for no effect and ±100 for the full control effect; nearly all actives have a fitted effect of over 40% in size
#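 Here, a 5' biotin and 3' phosphotyrosine-FITC DNA oligonucleotide reports Tdp1 activity: intact substrate bridges AlphaScreen beads, while cleavage leaves a 3' phosphate and drops signal. All incubations at room temperature.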
# CtBP-E1A blk – inhibitors of CtBP/E1A interaction; AlphaScreen GST-E1A/His-CtBP binding, 1536-well; stronger effect = lower value; activity change, % (no concentration beside the values); 0.49% of 340,000 active; AID 651724; in the data active = activity change below about -65%; inconclusive = mostly about -30% to -63%; also: % is scaled to controls: 0 for no effect and ±100 for the full control effect
#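 In 5 uL wells, 23 nL compound meets equimolar GST-E1A and His-CtBP (5X stock 125 nM each) for 2 h, 37 °C. Beads (5X, 50 ug/mL) then 1 h, 37 °C, dark.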
# BAZ2B block – BAZ2B (human) inhibition; Q9UIF8; 4.4% of 360,000 active; AlphaScreen BAZ2B-H3K14Ac peptide displacement; Potency, µM (top dose mostly 114 µM), for the others: top-dose activity change, negative = inhibition, actives largely listed as inhibitors; AID 504333; also: potency is read from the fitted curve at half-maximal effect; % is scaled to controls: 0 for no effect and ±100 for the full control effect; nearly all actives have a fitted effect of over 60% in size
#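 Multi-concentration screen (max 110 uM) measuring displacement of acetylated histone H3 peptide from BAZ2B by AlphaScreen, using 50 nM protein, 50 nM peptide and 10 ug/mL streptavidin donor plus Ni-chelate acceptor beads.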
# JMJD2A Tudor – inhibitors of human JMJD2A Tudor domain; O75164; AlphaScreen JMJD2A-Tudor / H3K4me3 peptide binding; Potency, µM (top dose mostly 114 µM), for the others: at the highest dose activity change, negative = inhibition, usual class: inhibitors; 4.4% of 390,000 active; AID 504339; also: potency is read from the fitted curve at half-maximal effect; % is scaled to controls: 0 for no effect and ±100 for the full control effect; nearly all actives have a fitted effect of over 50% in size
# Six1-Eya2 blk – inhibitors of human Six1/Eya2 interaction. 0.56% of 360,000 active. AID 651725. activity change, % (test concentration not listed). AlphaScreen GST-Six1/His-Eya2 binding, biochemical; stronger effect = lower value; in the data active = activity change below about -65%; inconclusive = mostly about -30% to -63%; also: % is scaled to controls: 0 for no effect and ±100 for the full control effect
# Target sequence (O00167 whole entry, looked up): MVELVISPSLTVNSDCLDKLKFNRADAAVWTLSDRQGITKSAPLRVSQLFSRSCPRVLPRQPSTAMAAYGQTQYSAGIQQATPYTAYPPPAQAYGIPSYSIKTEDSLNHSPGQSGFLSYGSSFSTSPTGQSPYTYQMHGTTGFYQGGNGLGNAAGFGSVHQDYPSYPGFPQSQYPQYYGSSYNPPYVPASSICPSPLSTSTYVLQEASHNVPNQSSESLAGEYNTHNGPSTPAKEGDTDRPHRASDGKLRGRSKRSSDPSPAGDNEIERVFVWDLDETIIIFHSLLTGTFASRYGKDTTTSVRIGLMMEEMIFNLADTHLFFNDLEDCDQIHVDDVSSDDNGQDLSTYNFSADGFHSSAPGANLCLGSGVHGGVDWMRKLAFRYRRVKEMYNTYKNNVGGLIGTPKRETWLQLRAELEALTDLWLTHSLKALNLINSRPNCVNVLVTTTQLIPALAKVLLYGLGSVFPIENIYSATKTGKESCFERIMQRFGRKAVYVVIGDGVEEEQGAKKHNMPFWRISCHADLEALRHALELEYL
# Target sequence (Q15475 whole entry, looked up): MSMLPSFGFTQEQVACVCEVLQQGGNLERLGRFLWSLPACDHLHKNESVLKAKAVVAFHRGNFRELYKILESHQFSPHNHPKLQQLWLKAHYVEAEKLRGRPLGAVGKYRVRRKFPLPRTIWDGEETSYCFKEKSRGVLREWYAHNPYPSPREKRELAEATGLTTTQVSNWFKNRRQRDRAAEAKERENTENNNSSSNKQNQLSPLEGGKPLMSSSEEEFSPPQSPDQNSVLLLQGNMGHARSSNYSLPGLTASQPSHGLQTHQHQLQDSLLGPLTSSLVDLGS
#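 Six1/Eya2 binding was read as AlphaScreen signal after compounds were pinned into GST-Six1 plus His-tagged Eya2 (5X stock 250/500 nM) in pH 8.0 Tris/NaCl/TCEP buffer, beads added, then incubated 1 h, 37 C, dark.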
# * hit, by the source's call; ? = inconclusive; . = no result shown; [ ] = remark or other dose. Unless noted, calls follow the shape of the dose curve; as a rule, active = well fitted inhibition curve with a large enough effect; inconclusive = small, poorly fitted or top-dose-only effect; inactive = no such curve, though single readings can be large or run the other way.
SMILES,HP1b binding inh,TDP1 block,CtBP-E1A blk,BAZ2B block,JMJD2A Tudor,Six1-Eya2 blk
Fc1ccc(C(c2nnnn2C2CCCC2)N2CCN(Cc3ccncc3)CC2)cc1 (stereo not drawn),23%,-2%,1,-2%,-12%,6
CCC(CC)NCC(O)COc1ccc(Br)cc1 (stereo not drawn),?,.,-6,28µM*,1µM*,4
CC1(C)OC(c2ccccc2)=C/C(=C\C=N\NC(=O)c2ccncc2)O1,7%,13%,-9,71µM*,-29%,-21
O=S(=O)(c1ccc(Cl)cc1)N(CCCN1CCOCC1)Cc1cccs1,15%,-2%,.,50µM*,8.9µM*,3
Cc1ccccc1C(=O)Nc1cccc(-c2nc3cccnc3s2)c1,11%,6%,.,?,100µM*,.
Cn1c(=O)c2sccc2n2c(CCC(=O)NCc3ccccc3)nnc12,55%,3%,.,36%,-17%,.
CC(C)(C)c1ccc(/C=N/NC(=O)c2ccccn2)cc1,28%,2%,3,1%,-4%,0
CN1CCN(C(c2ccc(Br)cc2)c2cc(Cl)c3cccnc3c2O)CC1 (stereo not drawn),?,10%,-90*,45µM*,50µM*,?
CC(C)C[C@@H](CNCC(=O)[C@H](CC(C)C)NC(=O)c1[nH]cnc1C(=O)N[C@H](CN)CC(C)C)NC(=O)c1nc[nH]c1C(=O)N[C@@H](Cc1ccccc1)C(=O)O,22%,.,-5,.,?,-6
CCOc1ccc(CN2C(=O)c3ccccc3Sc3ccc(C(=O)NCc4ccc(C)cc4)cc32)cc1,31%,2%,.,.,-12%,.
CNCCCNC(=O)c1ccc(/C=N/O)nc1,18%,3%,?,22µM*,20µM*,-69*
O=C(CCBr)Nc1cccc2cccnc12,7%,-1%,.,.,79µM*,.
Cc1cc(=O)c2c(=O)[nH][nH]c2[nH]1,.,.,2,.,.,-3
O=C(NNC(=O)c1cccc(-n2cccc2)c1)c1ccc(F)cc1,-22%,.,-10,40µM*,?,-19
Cc1cccc(NC(=O)c2cccc(N3C(=O)CCC3=O)c2)c1,30%,0%,4,4%,0%,2
Cc1ccc(-n2c(Cc3ccccc3)n[nH]c2=S)c(C)c1,3%,5%,-21,-29%,18µM*,7
COc1ccc(-c2nc3ccccc3s2)cc1NC(=O)c1cccc(F)c1,-1%,-6%,.,?,-26%,.
O=C(C1CCN(CC2CC=CCC2)CC1)N(CCc1ccccc1)Cc1ccccc1 (stereo not drawn),42%,-3%,0,79µM*,?,-6
CCN(CCCNC(=O)CSc1cc(=O)n(CC)c2ccccc12)c1cccc(C)c1,?,12%,.,22µM*,32µM*,.
NC(=O)C1CCCCc2c1[nH]c1ccc(Cl)cc21 (stereo not drawn),5%,.,4,-13%,?,5
Cc1ccc(CN2CCSCC2)cc1,?,.,.,?,22µM*,2
Cc1nc(-c2cccc(F)c2)sc1CCNC(=O)Cc1ccc(F)cc1,17%[57 µM],3%,.,7%,-11%,.
CCC(C)N=C1Sc2nc3ccc(C)cc3cc2CN1CCOC (stereo not drawn),-10%,1%,3,-19%,45µM*,6
Cc1ccc(C2C3=C(CC(C)(C)CC3=O)NC3=C2C(=O)c2ccccc23)cc1 (stereo not drawn),?,0%,?,32µM*,50µM*,?
CCOc1ccc(NC(=O)Cn2c(=O)n(-c3cccc(Cl)c3)c(=O)c3c2c2cc(C)ccc2n3C)cc1,76%,9%,.,11%,-5%,.
SMILES,HP1b binding inh,TDP1 block,CtBP-E1A blk,BAZ2B block,JMJD2A Tudor,Six1-Eya2 blk
CCN1CCN(CC(O)COCC2COc3ccccc3O2)CC1 (stereo not drawn),20%,4%,2,-25%,-5%,6
CN(C)c1ccc(CN(C(=O)C2COc3ccccc3O2)C2CCS(=O)(=O)C2)cc1 (stereo not drawn),-6%,11%,-12,56µM*,?,-17
CCCCN(C)CCCNC(=O)C1CCN(S(=O)(=O)CCC)CC1,23%,3%,.,1%,-18%,.
Cc1nnc(NC(=O)CCSCCC(=O)Nc2nnc(C)s2)s1,-17%,32µM*,.,50µM*,50µM*,-6
O=C(CSc1nc2scc(-c3ccco3)c2c(=O)n1-c1ccccc1)NCC1CCCO1 (stereo not drawn),3%,-4%,-3,35µM*,?,-7
COc1ccc2ccccc2c1CN1CCN(C(=O)c2ccccc2)CC1,12%,5%,-10,-30%,-23%,-14
Cn1cccc1/C=N\NC(=O)C1COc2ccccc2O1 (stereo not drawn),41%,7%,.,?,-6%,-9
CC(=O)N1CCC(N(Cc2ccc(C)o2)C(=O)Nc2ccc(C)cc2)CC1,-16%,2%,.,-3%,-24%,.
Cc1ccc(C(=O)Nc2ccc(O)cc2C(=O)O)cc1C,3%,12%,-9,79µM*,?,?
COc1ccc(NC(=O)CN(C)C(=O)c2cc3c(s2)CCCCC3)cc1,9%,5%,-4,-16%,-3%,-11
O=C(O)c1ccc(/C=N\Nc2ccc(S(=O)(=O)N3CCOCC3)cc2[N+](=O)[O-])cc1,-1%,4%,3,?,?,19
CC1=CSC2=NC(=O)/C(=C\c3cccn3-c3ccccc3)C(=N)N12,1%,3%,-11,-7%,?,-20
Cc1ccc(S(=O)(=O)Nc2cc(C)c(O)c(Sc3n[nH]c(C)n3)c2)cc1,?,7%,-5,-28%,11µM*,-6
COc1ccc(Nc2nc(N3CCCC3)c3ccccc3n2)cc1,?,11%,?,?,45µM*,-28
COc1cccc(C(=O)OCCN2CCOCC2)c1,69%,-8%,.,-16%,-9%,-4
Cc1ccc(N2C(=O)C(CC(=O)Nc3ccc(F)cc3)N(Cc3ccc4c(c3)OCO4)C2=O)cc1 (stereo not drawn),29%,6%,.,-2%,-15%,.
COc1cc(OC)c2c(c1C(CCN1CCOCC1)c1ccc(N(C)C)cc1)OC(=O)CC2c1ccc(N(C)C)cc1 (stereo not drawn),14µM*,27%,?,10µM*,6.3µM*,-80*
c1ccc2c(c1)Nc1cc3ccccc3cc1S2,2%,3%,-5,-30%,-28%,2
CN1C(=S)N(c2cccnc2)C(=O)/C1=C\c1ccc(N(C)C)cc1,-29%,5%,-12,11µM*,?,-20
Cc1ccc(C2C3=C(CCCC3=O)Nc3[nH]c(=S)[nH]c(=O)c32)cc1 (stereo not drawn),-32%,4%,1,79µM*,10µM*,-3

# High-throughput results: PubChem BioAssay, National Center for Advancing Translational Sciences (NCATS)
